Reference: publication PMC5540273 (PLoS ONE, 2017)
Read-outs that look alike come from different tables or passages of the source.

How the values were obtained:
MAP3K15 = settings: concentration: 1 μM, replicates: in singlicate; n = 1
MAP3K1 = settings: concentration: 1 μM, replicates: in singlicate; n = 1
MAP3K2 = settings: concentration: 1 μM, replicates: in singlicate; n = 1
MAP3K3 = settings: concentration: 1 μM, replicates: in singlicate; n = 1
MAP3K4 = settings: concentration: 1 μM, replicates: in singlicate; n = 1
MAP4K2 = settings: concentration: 1 μM, replicates: in singlicate; n = 1
MAP4K3 = settings: concentration: 1 μM, replicates: in singlicate; n = 1
MAP4K4 = settings: concentration: 1 μM, replicates: in singlicate; n = 1
MAP4K5 = settings: concentration: 1 μM, replicates: in singlicate; n = 1
MAPKAPK2 = settings: n = 1
[1] = concentration: 1 μM, replicates: in singlicate
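Also: KINOMEscan kinase panel screen.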

SMILES | %Inh (MAP3K15) [%] | %Inh (MAP3K1) [%] | %Inh (MAP3K2) [%] | %Inh (MAP3K3) [%] | %Inh (MAP3K4) [%] | %Inh (MAP4K2) [%] | %Inh (MAP4K3) [%] | %Inh (MAP4K4) [%] | %Inh (MAP4K5) [%] | %Inh (MAPKAPK2; [1]) [%] | %Inh (MAPKAPK2; 1 µM) [%]
CCc1ccc(-c2ccc3c(c2)-c2c(cnn2C)S(=O)(=O)N3C)cc1 | 0 | 34 | 0 | 0 | 23 | 0 | 3 | 0 | 1 | 13 | –
CC(=O)Nc1nc2cnc(Nc3cc(NC(=O)c4cccc(C5(C#N)CC5)c4Cl)ccc3C)nc2s1 | 0 | 0 | 0 | 0 | 10 | 16 | 0 | 17 | 0 | 0 | –
O=C(O)C(F)(F)F.O=C(O)C(F)(F)F.O=c1[nH]ccc2nc(N[C@@H]3CCCNC3)nc(Nc3ccc(S(=O)(=O)N4CCOCC4)cc3)c12 [GSK2177277] | 67 | 22 | 100 | 99.9 | 0 | 100 | 99 | 97.6 | 99.8 | 65 | –
Cc1ccc(C(=O)N2CC[C@@H](O)C2)cc1-n1c(C)cc(OCc2ccc(F)cc2F)c(Br)c1=O | 0 | 0 | 0 | 0 | 0 | 0 | 0 | 6 | 8 | 0 | –
CCn1c(-c2nonc2N)nc2c(C#CC(C)(C)O)nc(OC[C@H](N)c3ccccc3)cc21 [GSK943949] | 0 | 0 | 57 | 55 | 1 | 19 | 11 | 8 | 40 | 0 | –
COc1ccc(Nc2nccc(N3CCC(NC(=O)Nc4cccc(OC)c4)C3)n2)cc1 (centres unmarked) [GSK1379742] | 0 | 0 | 0 | 0 | 23 | 0 | 5 | 0 | 0 | 9 | –
COc1ccc(CNC(=O)NC2CCN(c3ccnc(Nc4ccc(F)cc4)n3)CC2)cc1 [GSK1379788] | 0 | 4 | 0 | 0 | 0 | 0 | 0 | 2 | 0 | 1 | –
Cc1ccc(F)c(C(=O)Nc2cccc(-c3nn4ccccc4c3-c3ccnc(Nc4cccc(F)c4)n3)c2)c1F [GSK361061] | 24 | 31 | 16 | 0 | 44 | 0 | 18 | 25 | 80 | 23 | –
CNC(=O)c1ccccc1Nc1nc(Nc2ccc(N3CCOCC3)cc2)ncc1Cl.Cl [GSK1576028] | 36 | 22 | 99.5 | 99.4 | 90.1 | 93.5 | 98.9 | 28 | 81 | 0 | –
O=C(Nc1cccc(-c2nn3ccccc3c2-c2ccnc(Nc3cccc(F)c3)n2)c1)c1c(F)ccc(F)c1Cl [GSK357952] | 66 | 0 | 20 | 7 | 24 | 0 | 1 | 28 | 51 | 14 | –
CC(C)(C)c1ccc2nccc(Nc3cccc(O)c3)c2c1 [GW856795] | 0 | 0 | 0 | 0 | 0 | 100 | 0 | 23 | 29 | 11 | –
O=C(Nc1cccc(-c2nn3ccccc3c2-c2ccnc(Nc3cccc(C(F)(F)F)c3)n2)c1)c1c(F)cccc1F [GSK292658] | 26 | 11 | 0 | 2 | 6 | 6 | 0 | 1 | 15 | 21 | –
CCn1c(-c2nonc2N)nc2c(C#CC(C)(C)O)ncc(OCCCCN)c21.O=C(O)C(F)(F)F.O=C(O)C(F)(F)F [GSK507274] | 3 | 100 | 90 | 81 | 53 | 0 | 0 | 7 | 35 | – | 28
Nc1ncc(-c2cccnc2)c2scc(-c3ccc4c(c3)CCN4C(=O)Cc3ccccc3)c12 [GSK683281] | 100 | 41 | 56 | 18 | 69 | 23 | 95.2 | 8 | 98.8 | 24 | –
O=C(Nc1ccccc1F)NC1CCN(c2ccnc(Nc3ccc(F)cc3)n2)CC1 [GSK1379800] | 0 | 13 | 0 | 0 | 0 | 0 | 0 | 0 | 0 | 6 | –
Cc1ccc(C(=O)Nc2ccc(Nc3ccnc4cc(-c5nccs5)ccc34)cc2O)cc1.Cl [GW494702] | 16 | 14 | 0 | 0 | 19 | 0 | 0 | 5 | 71 | 17 | –
O=C(NC1CCN(c2ccnc(Nc3ccc(F)cc3)n2)C1)c1cc2ccccc2s1 (centres unmarked) [GSK1379716] | 0 | 16 | 12 | 0 | 0 | 0 | 0 | 0 | 0 | 32 | –
Cl.c1ccc(-c2ccc3c(Nc4ccc5[nH]ncc5c4)ccnc3c2)nc1 [GW440137] | 4 | 22 | 0 | 0 | 4 | 0 | 0 | 0 | 0 | 1 | –
c1ccc(-c2n[nH]cc2Nc2ccnc3ccccc23)nc1 [GW694077] | 6 | 0 | 38 | 0 | 9 | 65 | 0 | 20 | 0 | 0 | –
C[C@@H](Oc1cc(-n2cnc3cc(-c4ccnc(NCCS(C)(=O)=O)c4)ccc32)sc1C(N)=O)c1ccccc1Cl [GSK907232] | 6 | 92 | 10 | 0 | 35 | 20 | 85 | 21 | 96.3 | 0 | –
Cl.Cl.NCC(C(=O)Nc1cc(Br)c(-c2ccnc3[nH]ccc23)s1)c1ccccc1 (centres unmarked) [GSK1269851] | 0 | 17 | 13 | 0 | 63 | 13 | 0 | 20 | 0 | 0 | –
c1ccc(Oc2ccc(Nc3ccnc4cc(-c5ccc(CNCCN6CCOCC6)o5)ccc34)cc2)nc1 [GW567145] | 0 | 9 | 1 | 0 | 0 | 0 | 0 | 9 | 56 | 0 | –
COc1cccc(C(=O)Nc2cccc(Oc3ccc4nc(NC(=O)C5CC5)cn4n3)c2)c1 | 0 | 9 | 0 | 24 | 10 | 0 | 69 | 48 | 49 | 0 | –
Cc1cccc(NC(=O)Nc2ccc(Oc3ncnc4ccn(C)c34)cc2)c1 | 0 | 0 | 0 | 0 | 0 | 0 | 0 | 0 | 0 | 0 | –
O=c1[nH]cc(-c2ccc(N3CCOCC3)cc2)c2sc(-c3cn[nH]c3)cc12 [GSK2276055] | 0 | 16 | 12 | 0 | 21 | 27 | 0 | 1 | 2 | 0 | –
O=C(Nc1cccc(Oc2ccc3nc(NC(=O)C4CC4)cn3n2)c1)c1ccccc1C(F)(F)F | 0 | 0 | 0 | 8 | 26 | 0 | 64 | 8 | 29 | 0 | –
Cl.Cl.NCC(NCc1ccc(-c2ccnc3[nH]ccc23)s1)c1ccccc1 (centres unmarked) [GSK1321565] | 0 | 0 | 63 | 29 | 0 | 64 | 2 | 0 | 0 | 0 | –
CN(C)S(=O)(=O)c1cc(-c2ccc3nccc(-c4cccc(S(N)(=O)=O)c4)c3c2)cnc1N [GSK1669921] | 23 | 6 | 0 | 0 | 0 | 13 | 5 | 0 | 0 | 19 | –
NCCCC(NC(=O)c1cc(Br)c(-c2ccnc3[nH]ccc23)s1)c1ccccc1.O=C(O)C(F)(F)F.O=C(O)C(F)(F)F (centres unmarked) [GSK1287544] | 23 | 9 | 24 | 0 | 9 | 31 | 4 | 17 | 2 | 0 | –
